Compound activity deposited in PubChem by Fisher Drug Discovery Resource Center.
mcGAS RapidFire: inhibitors of Mus musculus cyclic GMP-AMP synthase, initial high-throughput assay, cell-free, RapidFire MS; Q8C6L5; recombinant mouse cGAS, cGAMP by RapidFire MS; inhibition, % at 12.5 µM; hit rate 0.18% among 130,000;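 active = inhibition of cGAS enzyme activity at or above 60%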;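 also: enzyme stimulated by 45 bp dsDNA with ATP and GTP substrates; cGAMP share of summed cGAMP plus half ATP and half GTP signals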
Of the large screens only hits and unclear results are named; the others gave an inactive call. Many of the other results were omitted from the sample, so hits are more common in it than they were.

CC(c1ccncc1)N(C)C(=O)Nc1ccc(C#N)c(C(F)(F)F)c1 (stereo unspecified)	none
O=c1c2ccccc2[se]n1-c1ccccc1	mcGAS RapidFire 94
O=c1c2ccccc2nc(Cc2ccccc2)n1-c1cccc(O)c1	none
CCS(=O)(=O)N(C)CCCNC(=O)C1C(C)(C)C1(C)C	none
CCOC(=O)N1CCC(NC(C)Cc2cc(C)[nH]n2)CC1 (stereo unspecified)	none
O=C(Nc1ccc([N+](=O)[O-])cc1)c1cccn(Cc2cccc(C(F)(F)F)c2)c1=O	none
CN1CCCC1CCOC1c2ccccc2CCc2ccccc21 (stereo unspecified)	none
O=[N+]([O-])c1ccc(O)c([N+](=O)[O-])c1	mcGAS RapidFire 96
CN(C)CCc1ccc(Nc2ncccc2C#N)cc1	none
CCOC1CC(N(C)CC(O)COC)C1(C)C (stereo unspecified)	none
CCCc1cc(C(=O)N2CCN(C)C3(CCN(C)CC3)C2)no1	none
O=[N+]([O-])c1ccc(O)c(Cl)c1	none
Cc1nc2ccc(N)cc2c(=O)n1-c1ccccc1	none
O=C(c1cc([N+](=O)[O-])c[nH]1)C(Cl)(Cl)Cl	none
